# Measurements from the supplement of paper PMC10981050.
# Several values for one entry are separate records, joined by “and”; a condition that tells them apart may be missing. Equal entries are not always repeated. Structures can show the parent of a compound that is named as a salt.
# Tests used:
# Experiment in all cases: cell viability relative to vehicle control; higher = less cytotoxic
# Conditions in all cases: 10 µM
# [1] = system: K562
# Outline: (§1)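 CRISPR-edited mutant clones and isogenic wild-type clones from four leukaemia lines were screened against Selleck bioactive, kinase and epigenetic probe libraries, with identity-inconsistent compounds excluded. Each compound was acoustically dispensed at a single 10 µM dose into 384-well plates holding 2000 cells in 50 µL medium per well. After 48 h the supernatant was removed and CellTiter-Glo luminescence was read. Viability was expressed as percent of the on-plate vehicle control and analysed in Genedata Screener.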
# [2] = system: MARIMO
# Outline: as §1
# [3] = system: MOLM14
# Outline: as §1
# [4] = system: OCI-AML2
# Outline: as §1
SMILES,cell viability ([1]; SRSF2 genotype: SRSF2 P95H/wt),cell viability ([1]; SRSF2 genotype: SRSF2 wt/wt) [%],cell viability ([2]; SRSF2 genotype: SRSF2 P95H/wt) [%],cell viability ([2]; SRSF2 genotype: SRSF2 wt/wt) [%],cell viability ([3]; SRSF2 genotype: SRSF2 P95H/wt) [%],cell viability ([3]; SRSF2 genotype: SRSF2 wt/wt) [%],cell viability ([4]; SRSF2 genotype: P95H/wt) [%],cell viability ([4]; SRSF2 genotype: wt/wt) [%]
Cc1cccc(CC(=O)N2CCc3c2ccc(-c2cn(C)c4ncnc(N)c24)c3F)n1,75.2% and 84.4%,80.4,74.5,72.5,80.8,93.8,69.3,73.8
COc1cc(OC)c2c(=O)[nH]c(-c3cc(C)c(OCCO)c(C)c3)nc2c1,81.8% and 87.1%,87.5,80.1,71.1,77.8,81.3,79,86
C[C@H](Oc1ccc(S(C)(=O)=O)cc1C(=O)N1CCN(c2ncc(C(F)(F)F)cc2F)CC1)C(F)(F)F,105% and 98.9%,95,97.1,107,97.3,105,101,104
Cc1ccc(NC(=O)c2ccc(CN3CCN(C)CC3)cc2)cc1Nc1nc(-c2cccnc2)cs1 [Masitinib (AB1010)],6.35% and 18.8%,12.1,72.5,59.7,70.3,67.8,52,52.1
C[C@]12CC[C@@H]3c4ccc(O)cc4CC[C@H]3[C@@H]1C[C@@H](O)[C@@H]2O [Estriol],104% and 92.3%,87.9,86.4,99.5,101,99.9,91,101
COc1cc2c(=O)c(-c3ccc(O)cc3)coc2cc1O [Glycitein],97.5% and 92.1%,102,95.4,90.8,93.7,98.1,90.3,82.3
CC(C)=CCC/C(C)=C/CC/C(C)=C/CC/C=C(\C)CC/C=C(\C)CCC=C(C)C [Squalene],101% and 105%,99.6,111,105,101,101,110,108
O=C1CCc2cc(OCCCCc3nnnn3C3CCCCC3)ccc2N1 [Cilostazol],97.9% and 98.4%,96.8,103,102,100,101,109,97.9
COC[C@H]1C[C@@H](c2nc(-c3ccc4c(c3)COc3cc5c(ccc6nc([C@@H]7CC[C@H](C)N7C(=O)[C@@H](NC(=O)OC)C(C)C)[nH]c65)cc3-4)c[nH]2)N(C(=O)[C@H](NC(=O)OC)c2ccccc2)C1 [Velpatasvir],95.6% and 98.5%,87.6,88.2,91.6,90.1,93.5,98,93.6
COc1cc(O)c(C(=O)/C=C/c2ccccc2)c(OC)c1 [Flavokawain B],23.3% and 39%,58,34.5,39,22.6,11.3,22.8,25.2
CC(C)N(CCCCOCC(=O)NS(C)(=O)=O)c1cnc(-c2ccccc2)c(-c2ccccc2)n1 [Selexipag],110% and 100%,100,97,109,97.6,98.2,96.9,109
COC(=O)[C@@H]1CC2=CC(=O)CC[C@]2(C)[C@@]23O[C@@H]2C[C@@]2(C)[C@@H](CC[C@@]24CCC(=O)O4)[C@H]13 [Eplerenone],98.4% and 103%,103,98,103,107,95.6,100,101
O=C(O)[C@@]1(CCCCCCOc2ccc(Cl)cc2)CO1 [Etomoxir (Na salt)],113% and 110%,115,104,110,106,108,107,96.8
CCn1c(N)c(C(=O)NC)c(=O)c2ccc(C#CC(C)(O)COC)nc21 (configuration not stated),105% and 99.5%,97.9,87.4,93.7,48.1,55.5,64.6,64.6
CC1(C)S[C@@H]2[C@H](NC(=O)[C@H](C(=O)O)c3ccsc3)C(=O)N2[C@H]1C(=O)O [Ticarcillin sodium],95.6% and 98.8%,104,101,95.7,96.3,101,98.2,89.6
NC(=O)c1ccc(-c2nc(-c3ccccn3)c(-c3ccc4c(c3)OCO4)[nH]2)cc1,103% and 105%,97.9,100,106,102,97.9,109,98.3
N=C(N)c1ccc(OCCCCCOc2ccc(C(=N)N)cc2)cc1 [Pentamidine isethionate],53.9% and 50%,55.9,63.3,62.8,72,70.5,65.5,57.8
Cc1cncc(CN2CCC(=C3c4ccc(Cl)cc4CCc4cccnc43)CC2)c1 [Rupatadine Fumarate],77% and 89.3%,76.5,62.6,54.1,61.4,64.4,38.6,46
CN(c1ccccc1CNc1nc(Nc2ccc3c(c2)CC(=O)N3)ncc1C(F)(F)F)S(C)(=O)=O,17% and 28.3%,16.4,8.93,3.27,0.69,0.39,1.33,13.7
